Data on 201 variants can be found in a collection of fitness landscapes (doi:10.1016/j.celrep.2020.107928).

Over roughly 81,000 sequences, “one-hybrid fitness for binding NBS DNA” has its median near -0.1; the highest 2% begin near 0.36. Many of the other results were omitted from the sample, so the highest values are more common in it than they were.

The chains are these.
B1: Caulobacter ParB omega fusion; a variant is named by its letters at X, in order, B8GW30 (parent)
chain: MESVVVGEPGMSEGRRGLGRGLSALLGEVDAAPAQAPGEQLGGSREAPIEILQRNPDQPRRTFREEDLEDLSNSIREKGVLQPILVRPSPDTAGEYQIVAGERAWRAAQRAGLKTVPIMVRELDDLAVLEIGIIENVQRADLNVLEEALSYKVLMEKFERTQENIAQTIGKSXSHVANXMRLLXLPDEVQSYLVSGELTAXHARAIAAAADPVALAKQIIEGGLSVRETEALARKAPNLSAGKSKGGRPPRVKDTDTQALESDLSSVLGLDVSIDHRGSTGTLTITYATLEQLDDLCNRLTRGI

In the experiment the parent is B1. Kind of experiment: one-hybrid fitness for binding NBS DNA (the Noc-binding site; scaled: cognate 1, non-cognate 0); higher = stronger binding. Particulars: with NBS DNA site. In short, it runs like this: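 Fitness is the rescaled log change in variant-to-wild-type read ratio, measured by Illumina sequencing of plasmids before and after bacterial one-hybrid selection. The scale puts cognate at 1 and non-cognate at 0. Selection of Caulobacter ParB libraries, four specificity codons randomised, took place in E. coli USO with a HIS3 reporter, site 19 bp from the promoter, over 48 hours at 37°C on M9-minus-histidine with 0.1 mM IPTG and 5 mM 3-AT.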
As for LYGT, the “one-hybrid fitness for binding NBS DNA” value was not above 0.2.
In the case of ACDR it was not above 0.2; in that of DHGS, not above 0.2; in that of GRAP, not above 0.2.
In the case of MVHG it was not above 0.2; in that of SQHN, not above 0.2; in that of QTTY, 0.301.
As to QATD, the “one-hybrid fitness for binding NBS DNA” value was not above 0.2.
DRTT: the “one-hybrid fitness for binding NBS DNA” value was not above 0.2.
In the case of QKTM it was not above 0.2; in that of QKTP, not above 0.2; in that of QTTT, 0.603.
The value for QATH was not above 0.2; that for QNTT was not above 0.2; that for QRTT was 0.759.
Turning to QKTT, the “one-hybrid fitness for binding NBS DNA” value is 0.56.
In the case of QTTG it was not above 0.2; in that of QATT, 0.379.
The value for ERNT was not above 0.2; that for SKLS was not above 0.2; that for CYAV was not above 0.2.
The value for RIEC was not above 0.2; that for GTHW was not above 0.2; that for QHTM was not above 0.2.
Consider QHTT, for which the “one-hybrid fitness for binding NBS DNA” value was 0.412.
In the case of QHTY, the “one-hybrid fitness for binding NBS DNA” value was not above 0.2.
Consider KWAC, for which the “one-hybrid fitness for binding NBS DNA” value is not above 0.2.
Take TYFR: the “one-hybrid fitness for binding NBS DNA” value was not above 0.2.
In the case of RREI it was not above 0.2; in that of RRKI, 0.607; in that of RCKI, not above 0.2.
The value for RRRI was 0.451; that for RRVI was not above 0.2.
In the case of RRYI it was not above 0.2; in that of VLSD, not above 0.2; in that of DRYG, not above 0.2.
Consider SACR, for which the “one-hybrid fitness for binding NBS DNA” value was not above 0.2.
The value for CRNI was not above 0.2; that for ARTS was not above 0.2.
The value for DRFT was not above 0.2.
The value for KRAT was 0.572; that for KRFT was 0.565.
Consider KCAT, for which the “one-hybrid fitness for binding NBS DNA” value is not above 0.2.
The value for NRFT was not above 0.2; that for KRAH was not above 0.2.
The value for ERLC was not above 0.2; that for DGPR was not above 0.2.
In the case of QMHQ it was not above 0.2; in that of QMCT, 0.339; in that of QMET, 0.295.
Take QMRT: the “one-hybrid fitness for binding NBS DNA” value was 0.79.
In the case of QMHT it was 0.497.
Take DMRT: the “one-hybrid fitness for binding NBS DNA” value was not above 0.2.
The value for QMHG was not above 0.2; that for QMWT was 0.36.
The value for QTLT was 0.527; that for QMYT was 0.436; that for QTLK was not above 0.2.
With KGMW, the “one-hybrid fitness for binding NBS DNA” value was not above 0.2.
The value for IVAT was not above 0.2; that for PGEM was not above 0.2.
In the case of MPVM it was not above 0.2.
With GHRC, the “one-hybrid fitness for binding NBS DNA” value is not above 0.2.
In the case of NPHC it was not above 0.2; in that of QMDT, 0.345.
Turning to QMNT, the “one-hybrid fitness for binding NBS DNA” value came to 0.52.
In the case of QPLT it was not above 0.2; in that of QMND, not above 0.2; in that of QSLT, 0.327.
The value for QCLT was 0.487.
In the case of QMSG it was not above 0.2; in that of QMAF, not above 0.2.
For QMAG, the “one-hybrid fitness for binding NBS DNA” value was not above 0.2.
The value for QMAT was 0.505; that for QMSF was not above 0.2.
Turning to QMST, the “one-hybrid fitness for binding NBS DNA” value worked out at 0.457.
The value for CHMT was not above 0.2; that for EHDV was not above 0.2.
The value for SSEQ was not above 0.2.
Turning to GTKR, the “one-hybrid fitness for binding NBS DNA” value worked out at 0.255.
In the case of RILE it was not above 0.2; in that of RWLC, not above 0.2; in that of ADHS, not above 0.2.
The value for SITC was not above 0.2; that for TCAG was not above 0.2; that for QMLT was 0.395.
In the case of QMPT it was 0.312; in that of QMQF, not above 0.2.
As to QMQT, the “one-hybrid fitness for binding NBS DNA” value turned out to be 0.392.
The value for QMLN was not above 0.2; that for QMQY was 0.223.
The value for QMGM was not above 0.2; that for QMLP was not above 0.2; that for QMGL was not above 0.2.
In the case of QMIT it was 0.402.
As to QMIN, the “one-hybrid fitness for binding NBS DNA” value was not above 0.2.
For the variant QMGT, the “one-hybrid fitness for binding NBS DNA” value stood at 0.447.
The value for HGKF was not above 0.2; that for ARGT was not above 0.2; that for PESN was not above 0.2.
In the case of MRTC it was not above 0.2; in that of LKVF, not above 0.2; in that of YDRK, not above 0.2.
The value for EANW was not above 0.2; that for QTSN was 0.221; that for QPSS was not above 0.2.
As for QMSH, the “one-hybrid fitness for binding NBS DNA” value was not above 0.2.
The value for QMSS was 0.376; that for QCSS was 0.449.
In the case of QTSP it was not above 0.2.
In the case of QHSP it was not above 0.2.
With QSSS, the “one-hybrid fitness for binding NBS DNA” value stood at 0.353.
With QHSS, the “one-hybrid fitness for binding NBS DNA” value was found to be 0.37.
In the case of QHSH it was not above 0.2; in that of QMSP, not above 0.2; in that of QTSS, 0.522.
In the case of NGMI it was not above 0.2; in that of PSRF, not above 0.2; in that of GSQF, not above 0.2.
As to RLMM, the “one-hybrid fitness for binding NBS DNA” value is not above 0.2.
The value for HSIS was not above 0.2.
On to RMIR, for which the “one-hybrid fitness for binding NBS DNA” value stood at 0.253.
Turning to RMQR, the “one-hybrid fitness for binding NBS DNA” value came out at 0.411.
The value for RMYR was 0.424; that for RMRR was 0.736.
Turning to RMSN, the “one-hybrid fitness for binding NBS DNA” value is not above 0.2.
In the case of RMQF it was not above 0.2; in that of RMQG, not above 0.2; in that of RMRP, not above 0.2.
In the case of RMPR, the “one-hybrid fitness for binding NBS DNA” value is not above 0.2.
Take RMSR: the “one-hybrid fitness for binding NBS DNA” value stood at 0.468.
The value for RMSP was not above 0.2; that for RMWR was 0.289.
The value for RYMW was not above 0.2; that for MSPG was not above 0.2.
In the case of AAPF it was not above 0.2; in that of KVSV, not above 0.2.
As to SDKS, the “one-hybrid fitness for binding NBS DNA” value is not above 0.2.
Regarding WSYG, the “one-hybrid fitness for binding NBS DNA” value was not above 0.2.
On to SPGT, for which the “one-hybrid fitness for binding NBS DNA” value was not above 0.2.
The value for PNYD was not above 0.2; that for KQNC was not above 0.2; that for VKNL was not above 0.2.
As to FTGV, the “one-hybrid fitness for binding NBS DNA” value is not above 0.2.
On to QSPF, for which the “one-hybrid fitness for binding NBS DNA” value was not above 0.2.
In the case of TTVG it was not above 0.2; in that of GWPD, not above 0.2; in that of RMGN, not above 0.2.
The value for RMLR was 0.431; that for RMGR was 0.479; that for RMHR was 0.503.
The value for RMLN was not above 0.2; that for RMHM was not above 0.2.
RMHF: the “one-hybrid fitness for binding NBS DNA” value was not above 0.2.
The value for RMGH was not above 0.2; that for RMFR was 0.348.
In the case of RMLS it was 0.309; in that of RMAD, not above 0.2; in that of RMAR, 0.46.
As to LIKT, the “one-hybrid fitness for binding NBS DNA” value is not above 0.2.
The value for VQSV was not above 0.2; that for DCSG was not above 0.2.
The value for TPHH was not above 0.2; that for LLVG was not above 0.2.
In the case of TAIG, the “one-hybrid fitness for binding NBS DNA” value was not above 0.2.
Regarding HVIC, the “one-hybrid fitness for binding NBS DNA” value was not above 0.2.
The value for VVRW was not above 0.2; that for RMCN was not above 0.2; that for RMDR was not above 0.2.
The value for RMNN was not above 0.2.
The value for RMCH was not above 0.2; that for RMCR was 0.433.
Consider RMNR, for which the “one-hybrid fitness for binding NBS DNA” value came to 0.545.
The value for NAAS was not above 0.2; that for FAYR was not above 0.2; that for FARL was not above 0.2.
The value for FAFL was 0.451; that for FAAL was not above 0.2.
In the case of FAFR it was 0.364.
Consider FAAR, for which the “one-hybrid fitness for binding NBS DNA” value was not above 0.2.
The value for MKNR was not above 0.2; that for NTMM was not above 0.2; that for VTYY was not above 0.2.
In the case of HWST it was not above 0.2; in that of WHPR, not above 0.2.
With RPLR, the “one-hybrid fitness for binding NBS DNA” value was not above 0.2.
In the case of RKLR it was 0.525.
In the case of RKLN it was not above 0.2; in that of RSLR, 0.339; in that of RKLH, 0.227.
The value for RCLR was 0.416; that for VCVG was not above 0.2; that for QFIL was not above 0.2.
Turning to QQKQ, the “one-hybrid fitness for binding NBS DNA” value was 0.493.
In the case of QQLQ it was not above 0.2; in that of QQVF, not above 0.2.
Regarding QQRQ, the “one-hybrid fitness for binding NBS DNA” value worked out at 0.421.
In the case of QQYQ it was not above 0.2; in that of QQAQ, not above 0.2; in that of QQVQ, 0.395.
The value for QQSQ was not above 0.2.
